Shown are actives, neighbours in structure and some others; about 6.9% of the full set was active somewhere.
KB-V1 MDR tox – KB-V1 MDR subline cytotoxicity. KB-V1 MDR cells viability, CellTiter-Glo, 72 h. AID 1347076. 3.4% of 400,000 active. Potency, µM (titrated, usually from 46.1 µM), actives largely listed as cytotoxic; also: nearly all actives have a fitted effect of over 60% in size
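KB-V1 cells (P-gp-expressing MDR subline of KB-3-1) in phenol-red-free DMEM with 10% FBS were exposed to library compounds over a concentration series for 72 h at 37 degrees C. Viability read by CellTiter-Glo luminescence; concentration-effect curves fitted after normalization.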
KB-3-1 tox – KB-3-1 parental cell cytotoxicity; KB-3-1 viability, CellTiter-Glo ATP luminescence, 72 h; Potency, µM (top dose mostly 46.1 µM), most hits filed as cytotoxic; 1.4% of 400,000 active; AID 1347075; also: nearly all actives have a fitted effect of over 60% in size
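Viability of parental KB-3-1 cells, measured by CellTiter-Glo luminescence, followed a 72 h incubation at 37 °C with pinned compounds in phenol-red-free DMEM containing 10% FBS.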
SW480 rereplic – inducers of DNA re-replication in SW480 colon cancer cells; 1.8% of 340,000 active; SW480 DNA re-replication, Hoechst DNA content imaging, 48 h; Potency, µM (titrated, usually from 46.1 µM), hits mostly activators; AID 624297; also: nearly all actives have a fitted effect of over 55% in size
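First, 250 cells per well were seeded. Next, compound or vehicle (23 nL) was pinned in, plates sat 48 hr at 37 C. Finally Hoechst was added for 40 min before fluorescence scanning.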
Giardia killer – Giardia lamblia killing | activity change, % at 7.66 µM, hits read low | 0.15% of 340,000 active | Giardia lamblia trophozoite viability; in the data active = activity change below about -80%; inconclusive = between about -30% and that limit;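 also: parasites exposed to compound for two days anaerobically before the ATP read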
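Each well holds 100 Giardia trophozoites and compound. After two days (48 hrs) at 37 deg C in anaerobic conditions, ATP is quantified by luminescence.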
S-ASM inh – inhibitors of human secretory acid sphingomyelinase | P17405 | placental ASM, HMU-PC fluorogenic substrate, 60 min | Potency, µM (titrated, usually from 57.5 µM), hits mostly inhibitors | 0.006% of 340,000 active | AID 504937
Target sequence (P17405 47-631 limits assumed): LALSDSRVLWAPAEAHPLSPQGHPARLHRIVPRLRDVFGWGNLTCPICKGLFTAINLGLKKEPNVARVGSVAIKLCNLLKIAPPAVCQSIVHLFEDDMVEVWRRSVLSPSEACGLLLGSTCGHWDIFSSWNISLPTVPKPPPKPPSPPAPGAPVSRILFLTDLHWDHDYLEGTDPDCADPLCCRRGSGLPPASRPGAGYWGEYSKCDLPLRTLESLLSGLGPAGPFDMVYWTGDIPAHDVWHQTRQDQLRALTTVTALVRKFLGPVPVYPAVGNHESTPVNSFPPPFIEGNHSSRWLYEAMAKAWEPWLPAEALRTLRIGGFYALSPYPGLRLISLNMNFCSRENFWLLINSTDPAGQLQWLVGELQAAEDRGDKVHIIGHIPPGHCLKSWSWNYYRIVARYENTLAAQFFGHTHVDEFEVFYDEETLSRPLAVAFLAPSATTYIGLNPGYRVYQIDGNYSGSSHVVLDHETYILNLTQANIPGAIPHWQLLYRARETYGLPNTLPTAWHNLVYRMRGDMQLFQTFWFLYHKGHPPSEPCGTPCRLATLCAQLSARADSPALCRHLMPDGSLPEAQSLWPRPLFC
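HMU-PC0 cleavage (9 uM final) by human placental ASM, 60 min at 37 °C following 10 min compound exposure at RT; stopped at pH 10, fluorescence Ex 386/Em 447 nm.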
MCF10A rerep – DNA re-replication induction in MCF 10a cells; Potency, µM (top dose mostly 46.1 µM), actives largely listed as activators; MCF 10A DNA re-replication, Hoechst nuclear intensity, 48 h; 2.9% of 350,000 active; also: nearly all actives have a fitted effect of over 50% in size
Each line names hits and unclear results; the compound was inactive in the other large screens. Unless noted, calls follow the shape of the dose curve; as a rule, active = well fitted curve in the direction sought with a large enough effect; inconclusive = small, poorly fitted or top-dose-only effect, or another doubt; inactive = no such curve, though single readings can be large; an effect the other way counts as inactive or inconclusive.

CCOC(=O)c1c(NC(=O)CSc2cn(CCNC(=O)c3ccccc3F)c3ccccc23)sc2c1CCC2	none (no result: SW480 rereplic, Giardia killer, S-ASM inh, MCF10A rerep)
O=C(CN(Cc1ccccc1)S(=O)(=O)c1ccc(F)cc1)NCCC1=CCCCC1	KB-V1 MDR tox inconclusive
CN1CCN(S(=O)(=O)c2ccc(C(=O)NC3CCCCC3)cc2)CC1	none
COc1ccc(CNC(=O)C2CC(c3cc(C(F)(F)F)cc(C(F)(F)F)c3)=NO2)cc1 (configuration not stated)	KB-V1 MDR tox inconclusive, KB-3-1 tox inconclusive, MCF10A rerep 6.5µM
O=C(NCc1cccs1)c1cc(-c2cccs2)on1	none
O=C1C=C(Nc2ccccc2)C(=O)c2ccccc21	KB-V1 MDR tox inconclusive, KB-3-1 tox inconclusive, SW480 rereplic inconclusive
CC(NCc1ccc2c(c1)OCO2)C(=O)N1CCc2ccccc21 (configuration not stated)	KB-V1 MDR tox 5.17µM, SW480 rereplic inconclusive
O=C(c1ccc(F)cc1)C(CN1CCOCC1)c1ccccc1 (configuration not stated)	KB-V1 MDR tox inconclusive, KB-3-1 tox inconclusive, SW480 rereplic inconclusive, MCF10A rerep 5.2µM
COc1ccc(C(=O)N(C)Cc2ccccc2F)cc1S(=O)(=O)N1CCCC1	none
CCc1nc(SCC(=O)N2CCCc3ccccc32)c2oc3ccccc3c2n1	KB-V1 MDR tox 10µM, KB-3-1 tox inconclusive, MCF10A rerep 16.4µM
CC(C(=O)Nc1ccc(F)c(Cl)c1)N1Cc2ccccc2C1=O (configuration not stated)	none (no result: SW480 rereplic, Giardia killer, S-ASM inh, MCF10A rerep)
Cc1cc(N/N=C/c2ccc(N(C)C)cc2)nc(NCc2ccccc2)n1	SW480 rereplic 20.6µM, MCF10A rerep 8.2µM
CN(C1CCCCC1)S(=O)(=O)c1ccc(=S)[nH]c1	KB-V1 MDR tox 15µM
c1ccc(CSc2nnc(-c3ccco3)o2)cc1	none
C[C@@](Cc1ccccc1)(NC(=O)CN)c1ccccc1	none (no result: KB-V1 MDR tox, KB-3-1 tox, Giardia killer, S-ASM inh)
Cc1ccccc1OCC(=O)Nc1ccc(C)c(S(=O)(=O)N2CCCCCC2)c1	KB-V1 MDR tox 12µM
COc1ccc(Cn2c(=O)[nH]c3cc(C(=O)NCCC(C)C)ccc3c2=O)cc1	none (no result: SW480 rereplic, Giardia killer, S-ASM inh, MCF10A rerep)
COc1ccc(/C=C/c2ccnc3ccccc23)c(OC)c1	KB-3-1 tox inconclusive (no result: SW480 rereplic, Giardia killer, S-ASM inh, MCF10A rerep)
COc1ccc(Cc2nnc(SCC(=O)NC(C)c3ccccc3)o2)cc1 (configuration not stated)	KB-V1 MDR tox 20.6µM
Cc1cc2cc(C#N)c(N3CCN(S(C)(=O)=O)CC3)nc2cc1C	KB-V1 MDR tox 18µM
CCOC(=O)CSC1=C(C#N)C(c2ccc(Cl)cc2)CC(=O)N1 (configuration not stated)	none
CCOc1ccccc1N(CC)C(=O)Cn1ncc2c([nH]c3ccccc32)c1=O	KB-3-1 tox inconclusive (no result: SW480 rereplic, Giardia killer, S-ASM inh, MCF10A rerep)
CNc1ncnc(Sc2nc(N)nc3nc[nH]c23)c1[N+](=O)[O-]	KB-V1 MDR tox 1.03µM, KB-3-1 tox inconclusive, SW480 rereplic 2.91µM, MCF10A rerep inconclusive
CC1(C)Cc2c(sc3nn[nH]c(=O)c23)CO1	KB-V1 MDR tox inconclusive
O=C(NC1CCCCC1)c1ccc2ccccc2c1	none (no result: SW480 rereplic, Giardia killer, S-ASM inh, MCF10A rerep)
COc1ccc(NC(=O)COc2ccccc2Cc2ccccc2)cn1	KB-V1 MDR tox inconclusive, KB-3-1 tox inconclusive
O=C(Nc1cccc(Cl)c1)Nc1sccc1-c1nc2ccccc2s1	KB-V1 MDR tox inconclusive, SW480 rereplic 18µM, MCF10A rerep 16µM
COc1cccc(OC)c1OCCCNC1CCCC1	SW480 rereplic 6.5µM
Cc1cccc(C(=O)NCC(c2cccs2)S(=O)(=O)c2cccs2)c1 (configuration not stated)	none (no result: SW480 rereplic, Giardia killer, S-ASM inh, MCF10A rerep)
COCCn1c(C)cc(O)c(C(c2ccccc2Cl)N2CCN(c3ccccc3)CC2)c1=O (configuration not stated)	none (no result: SW480 rereplic, Giardia killer, S-ASM inh, MCF10A rerep)
Cc1cccn2c(=O)c(C=O)c(N3CCN(C)CC3)nc12	none
CCN(CC)c1ccc(C2C(C(=O)OC(C)C)C(=O)CC(C)(O)C2C(=O)OC(C)C)cc1 (configuration not stated)	KB-V1 MDR tox 18.4µM
C=CCn1c(SCc2nc3sc4c(c3c(=O)[nH]2)CCCC4)nc2ccccc2c1=O	KB-V1 MDR tox 2.06µM, MCF10A rerep 10.3µM

Screening results: PubChem, National Center for Advancing Translational Sciences (NCATS)
